Our source for the growth values is PubChem BioAssay (NCI).

Test systems include NCI-H23 lung; NCI-H226 lung; NCI-H322M lung; HOP-62 NSCLC; NCI-H460 lung; HOP-92 NSCLC; NCI-H522 lung; A549/ATCC NSCLC; 786-0 renal; COLO 205 colon; DU-145 prostate; K-562 leukemia; MALME-3M melanoma; MDA-MB-231 breast; RXF 393 renal; SF-268 CNS; SF-295 CNS; SF-539 CNS; UACC-257 melanoma; M14 melanoma.
Assay in all cases: NCI-60 one-dose screen, 48 h (100 = growth as untreated, 0 = no growth, -100 = all killed)
Holding throughout (conditions): 10 µM unless noted

The panel holds about 83,000 compounds, 20% with a hit somewhere; the sample as a whole holds those more often.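 Compound tested at a single concentration for 48 hours in 96-well plates; a percent growth value below 10 was scored as active.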 Values without a mark were called inactive. Activity calls are given as the source filed them.

As to `CCN(CC)c1ccc(CNc2ccnc3ccccc23)cc1`, the growth in the assay on NCI-H23 lung was 28.8%; in the assay with NCI-H226 lung, 58.6%; in the assay on NCI-H322M lung it was 70.6%; in the assay on HOP-62 NSCLC, 66%; in the assay on NCI-H460 lung, 55.2%; in the assay with HOP-92 NSCLC, -6.79% (active). Besides, the growth in the assay on NCI-H522 lung was 56.2%; in the assay on A549/ATCC NSCLC, 58.9%; in the assay on 786-0 renal it was 72.5%; in the assay on COLO 205 colon, 25.6%; in the assay on DU-145 prostate, 70%; in the assay on K-562 leukemia, 9.95% (active). Further, the growth with MALME-3M melanoma was 49.5%; with MDA-MB-231 breast, 70.2%; in the assay with RXF 393 renal it was 71.7%; in the assay with SF-268 CNS, 82.3%; in the assay with SF-295 CNS, 51.4%; in the assay on SF-539 CNS it was 69.7%. Also, the growth is 36.2% in the assay with UACC-257 melanoma and 56.2% in the assay with M14 melanoma.
For the compound `COc1ccc(-c2cc(-c3ccccc3)nc(SCCCC(=O)NO)n2)cc1OC`, the growth with NCI-H23 lung is -2.44% (active); in the assay with NCI-H226 lung, 10.4%; with NCI-H322M lung, 17.1%; with HOP-62 NSCLC, 5.03% (active); with NCI-H460 lung, 1.88% (active); with HOP-92 NSCLC it was -10.6% (active). Moreover, the growth is -22.8% (active) with NCI-H522 lung; -17.1% (active) with A549/ATCC NSCLC; 0.761% (active) in the assay on 786-0 renal; 23.7% in the assay on COLO 205 colon; 1.4% (active) in the assay on DU-145 prostate; 3.02% (active) with K-562 leukemia. Further, the growth is -3.72% (active) with MALME-3M melanoma; 6.56% (active) with MDA-MB-231 breast; -21.1% (active) in the assay on RXF 393 renal; -19.2% (active) in the assay on SF-268 CNS; -0.804% (active) with SF-295 CNS; 14.8% with SF-539 CNS. Further, the growth in the assay with UACC-257 melanoma was -18.2% (active); in the assay on M14 melanoma it was -4.14% (active).
For the compound `COc1ccc2[nH]c(=O)c3c4ccccc4cn3c2c1`, the growth in the assay with NCI-H23 lung is 39.4%; in the assay on NCI-H226 lung, 37%; in the assay with NCI-H322M lung, 11.6%; in the assay with HOP-62 NSCLC, 39.3%; in the assay on NCI-H460 lung, 2.51% (active); in the assay with HOP-92 NSCLC, 33.7%. Moreover, the growth was 3.62% (active) in the assay with NCI-H522 lung; 40.1% in the assay with A549/ATCC NSCLC; 17.7% in the assay on 786-0 renal; 0.252% (active) with COLO 205 colon; 11.3% with DU-145 prostate; 4.25% (active) in the assay on K-562 leukemia. Besides, the growth is 12.6% with MALME-3M melanoma; 28.5% in the assay with MDA-MB-231 breast; -25.2% (active) in the assay on RXF 393 renal; 1.5% (active) in the assay with SF-268 CNS; -2.6% (active) in the assay with SF-295 CNS; 9.14% (active) in the assay on SF-539 CNS. For the same compound, the growth in the assay with UACC-257 melanoma was 51.3%; with M14 melanoma, 23.9%.
Regarding `Fc1ccc(Nc2ncnc3ccc(-c4cnc5[nH]ccc5c4)cc23)cc1Cl`, the growth was 36.1% in the assay with NCI-H23 lung; 4.94% (active) in the assay with NCI-H226 lung; 19.2% in the assay with NCI-H322M lung; 29.1% with HOP-62 NSCLC; -58.9% (active) in the assay with NCI-H460 lung; -5.43% (active) with HOP-92 NSCLC. Besides, the growth in the assay on NCI-H522 lung is -33.3% (active); in the assay with A549/ATCC NSCLC it was -50.1% (active); with 786-0 renal it was -44.1% (active); in the assay on COLO 205 colon, 11%; in the assay on DU-145 prostate it was 40.4%; in the assay with K-562 leukemia, 4.25% (active). Also, the growth with MALME-3M melanoma was 2.95% (active); with MDA-MB-231 breast it was -16.9% (active); with RXF 393 renal, -27.3% (active); in the assay on SF-268 CNS, 32.8%; in the assay on SF-295 CNS it was -32.2% (active); in the assay with SF-539 CNS, -73.2% (active). The growth in the assay with UACC-257 melanoma is 39.2%; in the assay on M14 melanoma, 42.7%.
With `O=C(Nc1ccc2c(c1)OCO2)C(=O)c1c[nH]c2cc(F)ccc12`, the growth is 79.6% with NCI-H23 lung; 73% in the assay on NCI-H226 lung; 65.3% with NCI-H322M lung; 54.4% in the assay on HOP-62 NSCLC; 41.3% in the assay with NCI-H460 lung; 42.2% in the assay on HOP-92 NSCLC. In addition, the growth in the assay with NCI-H522 lung is 61.2%; with A549/ATCC NSCLC it was 48.9%; in the assay with 786-0 renal it was 57.7%; in the assay with COLO 205 colon, 83.1%; in the assay on DU-145 prostate, 34.5%; in the assay on K-562 leukemia, 26.4%. Besides, the growth in the assay with MALME-3M melanoma was 73%; with MDA-MB-231 breast it was 25.6%; with RXF 393 renal it was 75.4%; in the assay on SF-268 CNS it was 47.6%; in the assay on SF-295 CNS it was 24.2%; with SF-539 CNS, 56.1%. The values for the growth in the assay on UACC-257 melanoma and in the assay with M14 melanoma were 64.4% and 29.9%, respectively.
With `Cc1ccc(S(=O)(=O)NCCNc2cc(-c3cn(C(C)(C)C)nc3-c3cccc(O)c3)ccn2)cc1`, the growth is 74.7% in the assay with NCI-H23 lung; 61.8% in the assay on NCI-H226 lung; 82.2% in the assay on NCI-H322M lung; 93.3% in the assay on HOP-62 NSCLC; 60.8% in the assay with NCI-H460 lung; 75.1% in the assay on HOP-92 NSCLC. In addition, the growth in the assay with NCI-H522 lung is 68.1%; in the assay on A549/ATCC NSCLC it was 70.6%; in the assay on 786-0 renal, 68.5%; with COLO 205 colon, 18.1%; in the assay with DU-145 prostate, 88.9%; in the assay on K-562 leukemia, 18.6%. The growth in the assay on MALME-3M melanoma was 61.8%; in the assay with MDA-MB-231 breast it was 76.6%; in the assay with RXF 393 renal it was 68.2%; in the assay with SF-268 CNS, 62%; in the assay on SF-295 CNS, 71.6%; in the assay on SF-539 CNS, 64.5%. Besides, the growth was 79.2% in the assay on UACC-257 melanoma and 86.9% in the assay with M14 melanoma.
Consider `Cc1ccc(C(=O)NCCCNc2nccc(-n3ccc4cccnc43)n2)cc1`, for which the growth in the assay with NCI-H23 lung was 102%; in the assay on NCI-H226 lung it was 93.4%; in the assay with NCI-H322M lung, 91.6%; with HOP-62 NSCLC, 104%; with NCI-H460 lung, 109%; in the assay on HOP-92 NSCLC, 96.4%. In addition, the growth was 88% in the assay with NCI-H522 lung; 93.4% in the assay on A549/ATCC NSCLC; 93.7% with 786-0 renal; 103% with COLO 205 colon; 96.5% with DU-145 prostate; 92.1% with K-562 leukemia. For the same compound, the growth with MALME-3M melanoma was 111%; with MDA-MB-231 breast, 104%; in the assay with RXF 393 renal it was 102%; in the assay on SF-268 CNS, 94.7%; with SF-295 CNS it was 96%; with SF-539 CNS, 99.2%. Besides, the results for the growth in the assay on UACC-257 melanoma and in the assay on M14 melanoma were 107% and 102%, respectively.
As to `COc1ccc(C(=O)c2cc(OC)c(OC)c(OC)c2OC)cc1O`, the growth with NCI-H23 lung was 44.2%; in the assay with NCI-H226 lung, 86.8%; in the assay on NCI-H322M lung, 55.4%; in the assay on HOP-62 NSCLC it was 42%; in the assay with NCI-H460 lung it was 13.7%; in the assay on HOP-92 NSCLC, 60.4%. For the same compound, the growth with NCI-H522 lung is -0.0983% (active); with A549/ATCC NSCLC, 50.6%; in the assay on 786-0 renal, 51%; in the assay on COLO 205 colon, 86%; with DU-145 prostate, 35.6%; with K-562 leukemia, 27.6%. Besides, the growth was 23% in the assay with MALME-3M melanoma; 56% in the assay on MDA-MB-231 breast; 40% in the assay with RXF 393 renal; 38.9% in the assay with SF-268 CNS; 33.3% with SF-295 CNS; 23.8% with SF-539 CNS. Besides, the growth in the assay with UACC-257 melanoma was 79.9%; with M14 melanoma, 10.9%.
